Measured values: PubChem BioAssay AID1159580 (chemical genetic matrix, 2015)
About 2,000 (36%) of roughly 5,500 compounds were called active. About 18% were inconclusive and are not listed. No stated cut-off is given here; in the data, active means normalized growth mostly below about 0.91 (no sharp cut-off); inconclusive means no clear call, values can overlap the other calls; inactive means mostly above about 0.92. The list shows a part of the results.

Experiment: chemical genetic growth profiling, strain panel (AID 1159580);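 further: tested at 20 µM; growth read once vehicle control cultures reached saturation at 30 °C; 1 = growth at the plate median or of vehicle wells; lower values mean less growth of the strain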
Details: S. cerevisiae deletion strains, growth OD

Measured: normalized growth

CC(N)=O
inactive: locus YAL040C, strain CLN3, hits give low values 0.973 | locus YER002W, strain NOP16, hits give low values 0.992 | locus YGR078C, strain PAC10, hits give low values 1 | locus YGR229C, strain SMI1, hits give low values 1.01 | locus YJR075W, strain HOC1, hits give low values 0.991 | locus YNL128W, strain TEP1, hits give low values 0.997 | locus YNL175C, strain NOP13, hits give low values 0.992 | locus YNL197C, strain WHI3, hits give low values 1 | locus YNL224C, strain SQS1, hits give low values 1.04 | locus YOR083W, strain WHI5 (second series), hits give low values 1 | locus YPL241C, strain CIN2, hits give low values 0.975
